# Screening results from PubChem.
# Compounds with a hit are over-represented: about 7.8% of the library has one in this group of screens.
# HCMV antiviral – human cytomegalovirus inhibition; HFF cells, HCMV-luciferase reporter, 72 h; hits give low values; activity change, negative = inhibition, % at 57.5 µM; 410,000 tested, 4.5% active; AID 1259415; in the data active = activity change below about -60%; inconclusive = no clear call, values can overlap the other calls; inactive = above about -39%
#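 Human foreskin fibroblasts infected with luciferase-reporter HCMV at MOI 1 PFU/cell, compounds at two doses. Luciferase measured 72 h post infection; normalized to buffer-only basal and Salinomycin (10uM) controls.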
# VACV mCherry inh – vaccinia inhibition (mCherry reporter). Vaccinia virus mCherry reporter infection, fluorescence. Potency, µM (doses to about 36.5 µM), for inactives: top-dose activity change, negative = inhibition, actives largely listed as inhibitors. 310,000 tested, 0.63% active; calls by dose curve; tested in A549 cells; also: potency is read from the fitted curve at half-maximal effect; nearly all actives have a fitted effect of over 35% in size
# Marburg entry inh – blocks Marburg virus binding to or entry into cells. Potency, µM (series often up to 37.8 µM), for the others: at the top dose activity change, negative = inhibition, actives largely listed as inhibitors. Marburg virus pseudotyped entry inhibition, cell reporter. AID 540276. 300,000 tested, 1.8% active; calls by dose curve; tested in HEK293 cells; also: potency is read from the fitted curve at half-maximal effect
# Lassa entry inh – Lassa virus entry inhibition | Lassa virus pseudotype entry inhibition, cell reporter | Potency, µM (doses to about 37.9 µM), inactives show top-dose activity change, negative = inhibition, hits mostly inhibitors | 300,000 tested, 1.2% active; calls by dose curve; tested in HEK293 cells; also: potency is read from the fitted curve at half-maximal effect; nearly all actives have a fitted effect of over 50% in size
# HCV inhibitor – blocks hepatitis C virus. Huh7.5.1 HCVcc-Cre infection, luciferase reporter, 44 h. Potency, µM (top dose mostly 41.8 µM), without a hit: top-dose activity change, negative = inhibition, most hits filed as inhibitors. 340,000 tested, 3.4% active; active = well fitted inhibition curve with a large enough effect; inconclusive = small, poorly fitted or top-dose-only effect, or another doubt; inactive = no such curve, though single readings can be large or run the other way; also: potency is read from the fitted curve at half-maximal effect
#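 After 44 h co-culture of compound, cells and HCVcc-Cre (~0.5 moi), substrate is added for 15 min at room temperature and luciferase measured over 15 sec. Cells were seeded at 1,000/well and pre-cultured 4 h.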
# VACV Venus inh – inhibitors of vaccinia virus (Venus reporter). Vaccinia virus Venus reporter expression, fluorescence. Potency, µM (highest dose often 36.5 µM), for inactives: at the top dose activity change, negative = inhibition, usual class: inhibitors. 330,000 tested, 0.46% active. AID 720580; calls by dose curve; tested in A549 cells; also: potency is read from the fitted curve at half-maximal effect; nearly all actives have a fitted effect of over 30% in size
# Active calls of the source: *; i = inactive; ? = inconclusive; · = not tested or not shown; [ ] = another dose, or the depositor's remark. % is scaled to controls: 0 for no effect and ±100 for the full control effect.
SMILES,HCMV antiviral,VACV mCherry inh,Marburg entry inh,Lassa entry inh,HCV inhibitor,VACV Venus inh
O=C(OCc1cc(=O)n2nc(C3CC3)sc2n1)c1ccc(NC(=O)c2ccccc2F)cc1,-19,-7%,·,-2%[46.1 µM],·,-5%
CC(=NNC(=S)N1CCCCC1)c1cccc(C)n1,-23,0.32µM*,?,?,-70%,?
O=C(CN1C(=O)c2ccccc2S1(=O)=O)NCc1c(F)cccc1F,-31,i,3%[46.1 µM],0%,-22%,-6%
CN(C)c1ccc(/C=C/c2cc[n+]([O-])cc2)cc1,·,·,-7%,·,·,·
Cn1nnnc1Sc1ncnc2scc(-c3ccccc3C(F)(F)F)c12,-83*,·,·,·,·,·
CN(C)C(CNC(=O)c1cccc(S(=O)(=O)N(C)C)c1)c1ccccc1 (stereo not drawn),4,i,15%,?,15%,-5%
COc1cc(CCCN2C(=S)NC[C@@H]2c2ccccc2)cc(OC)c1OC,-99*,i,·,·,?,-16%
COCCNc1nc2c(c(=O)n(C)c(=O)n2C)n1CCCc1ccccc1,36,i,·,·,·,-21%
COc1ccc(S(=O)(=O)N(Cc2nc(-c3ccc(C)cc3)no2)C2CCCCC2)cc1,?,-20%,3%[46.1 µM],-23%[46.1 µM],·,-13%
CC(=O)c1cccc(NC(=O)c2c(C)nn(-c3ccc(F)cc3)c2-n2cccc2)c1,-11,-12%,·,19%[46.1 µM],·,-1%
CN1CN(c2ccccc2)C2(CCN(CCCSc3ccccc3NC(=O)/C=C/c3ccccc3)CC2)C1=O,-66*,?,?,?,35µM*,33%
CCOC(=O)c1c(C)[nH]c(CCC(=O)Nc2ccc(C)c(F)c2)c1C,-26,-12%,·,-11%[46.1 µM],·,-9%
CCOP(=O)(OCC)c1c2c(cc3ccc(Cl)cc13)CCC2,-10,·,·,·,·,·
CC1CC(C)CN(S(=O)(=O)c2ccc(C(=O)N3CCCC3)cc2)C1 (stereo not drawn),?,i,13%,-15%,15%,-8%
Cc1sc2ncnc(NC3CCN(Cc4ccccc4)CC3)c2c1C,-81*,?,?,?,1µM*,?
Cc1nn(CC(=O)NCc2cccc(F)c2)c(=O)c2c(C)n(-c3ccc(Cl)cc3)nc12,-25,i,·,-17%[46.1 µM],·,-23%
COc1cc(=O)n2c(c1C(=O)NCc1ccco1)CCN(Cc1ccc3nsnc3c1)CC2,·,-2%,·,·,·,0%
O=[N+]([O-])c1cc(S(=O)(=O)c2ccc(N3CCCCC3)c([N+](=O)[O-])c2)ccc1N1CCCCC1,-20,-22%,?,-12%,?,-16%
CCOc1ccc2[nH]c3c(N4CCc5ccccc5C4)ncnc3c2c1,9,3.5µM*,10µM*,?,-79%,?
CSC1=NC2(CCN(C(=O)NC3CCCCC3)CC2)N=C1c1ccc(C(C)(C)C)cc1,-1,-26%,·,-1%[46.1 µM],·,-30%
CCN(CC)S(=O)(=O)c1ccc2nc(NC(=O)c3cccnc3)sc2c1,8,1%,·,6%[46.1 µM],·,-12%
COc1ccc(C)cc1NC(=O)COC(=O)C1COc2ccccc2O1 (stereo not drawn),-92*,·,·,·,0%,·
Cc1ccc(NC(=O)Cn2c(=O)n(-c3ccc(CC(=O)NCC4CCCO4)cc3)c(=O)c3ccccc32)cc1 (stereo not drawn),1,-8%,23%[46.1 µM],24%[46.1 µM],·,-2%
O=C(CSc1nc(-c2cccs2)cc(C(F)(F)F)n1)Nc1cc(OCC(F)(F)C(F)F)cc([N+](=O)[O-])c1,-1,-9%,?,?,3.5µM*,-28%
CCCN(CCC)S(=O)(=O)c1ccc(C(=O)NCc2ccco2)cc1,-28,-9%,2%,0.79µM*,15%,-1%
SMILES,HCMV antiviral,VACV mCherry inh,Marburg entry inh,Lassa entry inh,HCV inhibitor,VACV Venus inh
COc1cc2nc(N(C)C)c(CNCc3cccc4ccccc34)cc2c(OC)c1OC,·,i,·,·,·,-4%
COc1cc(/C=N/N=C(N)N)ccc1OCc1ccc(Cl)cc1,-102*,·,18µM*,?,13µM*,·
COc1cc(/C=C(\C#N)c2nc3ccccc3[nH]2)ccc1OCc1cccc(C(F)(F)F)c1,-87*,-29%,?,?,·,?
C=C(C)c1cccc(C(C)(C)NC(=O)Nc2cccnc2)c1,-9,i,?,?,-7%,-17%
CC(C)c1ccc(/C=N/NC(=O)c2cccc(Cl)c2)cc1,70,?,?,?,7.1µM*,?
CC[n+]1c(/C=C/c2ccc(N(C)C)cc2)ccc2ccccc21,·,301%,1.6µM*,9.2µM*,-20%[0.335 µM],392%
CSc1ccc(SC2CN(Cc3ccc(C)cc3)S(=O)(=O)C2)cc1 (stereo not drawn),-12,·,·,·,·,·
Cc1cccc(NC(=S)N(CCc2ccncc2)C(C)C)c1C,9,-17%,?,-3%[46.1 µM],1%,-17%
CC(C)(C)OC(=O)N[C@@H]1C=CC(=O)C1,-18,·,·,·,·,·
Cc1nc(-c2ccccc2)cc(N2CCCC2)n1,5,·,-10%,5%,8.9µM*,·
O=C(N/N=C\c1ccc(CNS(=O)(=O)c2ccc(Cl)cc2)o1)C(=O)Nc1ccc(Oc2ccccc2)cc1,-99*,-12%,?,?,13µM*,2%
COc1ccc(OC)c2c(=O)cc(C(=O)O)[nH]c12,17,-8%,5%,7%,8%,-6%
Cn1cc(CN(C(=O)Nc2ccccc2)C2CCCCC2)c2ccccc21,-105*,?,-3%[46.1 µM],?,·,-20%
C=CCSc1nccc(-c2nn(-c3ccc(C)cc3)ccc2=O)n1,-17,-17%,?,3.2µM*,?,-8%
Clc1ccc2[nH]c3c(NCC4CCCO4)ncnc3c2c1 (stereo not drawn),-65*,·,0%,·,·,·
C=CCn1c(O)c(N=NC(=O)CNC(=O)c2ccco2)c2ccccc21,-11,?,-30%,-1%,-1%,-22%
